Test results reported in the supplement of paper PMC10849652.
Of roughly 8,800 targets only a part is listed; those with a hit were picked by preference. About 0.5% of all pairs of compound and target were hits.

Columns and labels:
Test in all cases: log2 fold change, soluble protein after heating vs DMSO (PISA); higher = thermal stabilisation; K562 lysate, 10 uM; active = over 0.2 and 3.5 SD of the protein, either way, in both replicates (recomputed)
[1] = compound: C1=CC=C(C=C1)[C@H](COC2=CC3=C(C=C2)NC(=O)N3)NC(=O)C4=CC=CN(C4=O)CC5=CC(=C(C=C5)F)F
Method in brief: (§1)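 Dounce homogenisation of K562 pellets in PBS pH 7.4 with 1 mM MgCl2 produced a crude extract, used at 1 mg/mL protein. Exposure to 10 μM compound lasted 30 min, and aliquots were then heated for 3 min across 48°C-58°C, pooled and brought to 0.5% NP-40 at 4°C. The supernatant after 21,000xg for 90 min was quantified by TMTpro 16plex LC-MS/MS with channel sums equalised. Duplicate values are given as log-two fold change in thermal stability relative to solvent controls.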

[2] = compound: CC1=C(SC2=C1C(=N[C@H](C3=NN=C(N32)C)CC(=O)N)C4=CC=C(C=C4)Cl)C
Method in brief: as §1

[3] = compound: CC1=C2C(=CC=C1)N=C(N(C2=O)C3=CC=CC=C3C)CN4C=NC5=C(N=CN=C54)N
Method in brief: as §1

[4] = compound: Cc1sc2c(c1C)C(c1ccc(Cl)cc1)=N[C@@H](CC(=O)OC(C)(C)C)c1nnc(C)n1-2
Method in brief: as §1

[5] = compound: c1ccc([C@@H]2C[C@H]2NC2CCNCC2)cc1
Method in brief: as §1

Measured: log2 fold change

MLST8 (UniProt Q9BVC4)
Chain of UniProt Q9BVC4 (Q9BVC4 whole entry, looked up): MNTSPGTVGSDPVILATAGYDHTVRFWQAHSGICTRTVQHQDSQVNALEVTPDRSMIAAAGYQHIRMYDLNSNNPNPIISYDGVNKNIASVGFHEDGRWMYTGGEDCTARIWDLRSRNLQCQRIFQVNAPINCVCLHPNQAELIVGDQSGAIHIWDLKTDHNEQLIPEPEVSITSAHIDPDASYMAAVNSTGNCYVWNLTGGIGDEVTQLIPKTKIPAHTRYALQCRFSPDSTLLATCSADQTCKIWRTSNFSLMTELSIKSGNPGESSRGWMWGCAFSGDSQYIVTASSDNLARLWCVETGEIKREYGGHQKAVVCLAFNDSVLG
inactive: [1] -0.038 | [2] 0.037 | [3] -0.051 | [4] 0.001 | [5] 0.011

KLHL36 (UniProt Q8N4N3)
Chain of UniProt Q8N4N3 (Q8N4N3 whole entry, looked up): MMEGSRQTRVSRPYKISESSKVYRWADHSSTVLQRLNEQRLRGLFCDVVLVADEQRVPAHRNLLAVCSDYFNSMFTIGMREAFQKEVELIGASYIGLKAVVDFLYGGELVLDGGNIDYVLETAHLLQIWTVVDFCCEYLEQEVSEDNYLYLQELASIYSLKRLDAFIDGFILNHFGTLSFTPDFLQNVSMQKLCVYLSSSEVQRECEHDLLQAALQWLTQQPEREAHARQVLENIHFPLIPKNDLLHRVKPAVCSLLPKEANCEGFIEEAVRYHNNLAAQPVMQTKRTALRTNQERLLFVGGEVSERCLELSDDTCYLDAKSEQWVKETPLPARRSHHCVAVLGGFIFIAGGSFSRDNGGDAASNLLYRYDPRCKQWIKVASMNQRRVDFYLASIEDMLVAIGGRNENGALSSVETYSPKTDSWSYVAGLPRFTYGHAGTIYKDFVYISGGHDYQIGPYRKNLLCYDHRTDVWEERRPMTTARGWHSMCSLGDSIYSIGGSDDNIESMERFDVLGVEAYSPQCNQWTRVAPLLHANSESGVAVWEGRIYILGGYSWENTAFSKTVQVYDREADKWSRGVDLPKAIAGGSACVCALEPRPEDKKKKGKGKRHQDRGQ
inactive: [1] -0.072 | [2] -0.086 | [3] -0.018 | [4] -0.011 | [5] 0.074

MARK3 (UniProt P27448)
Chain of UniProt P27448 (P27448 whole entry, looked up): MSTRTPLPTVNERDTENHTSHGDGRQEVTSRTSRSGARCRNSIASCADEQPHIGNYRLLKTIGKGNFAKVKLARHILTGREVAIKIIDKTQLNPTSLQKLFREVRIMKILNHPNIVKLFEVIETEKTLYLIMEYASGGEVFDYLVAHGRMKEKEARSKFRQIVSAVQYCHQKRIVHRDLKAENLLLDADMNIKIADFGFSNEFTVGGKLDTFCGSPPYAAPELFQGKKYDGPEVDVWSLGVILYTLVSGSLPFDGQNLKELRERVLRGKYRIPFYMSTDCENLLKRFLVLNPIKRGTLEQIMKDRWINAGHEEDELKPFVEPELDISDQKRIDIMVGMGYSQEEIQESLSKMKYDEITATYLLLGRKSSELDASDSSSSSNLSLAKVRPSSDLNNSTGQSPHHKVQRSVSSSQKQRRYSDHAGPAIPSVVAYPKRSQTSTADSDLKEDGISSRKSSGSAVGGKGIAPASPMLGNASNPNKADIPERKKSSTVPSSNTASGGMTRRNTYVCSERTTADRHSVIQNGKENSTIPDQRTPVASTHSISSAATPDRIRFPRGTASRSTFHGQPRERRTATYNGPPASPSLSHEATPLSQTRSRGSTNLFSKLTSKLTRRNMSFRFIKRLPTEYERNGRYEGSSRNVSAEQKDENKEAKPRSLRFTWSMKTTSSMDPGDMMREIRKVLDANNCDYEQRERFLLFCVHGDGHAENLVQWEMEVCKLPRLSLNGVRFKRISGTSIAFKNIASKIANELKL
inactive: [1] 0.02 | [2] 0.069 | [3] 0.118 | [4] -0.06 | [5] 0.053

KNL1 (UniProt Q8NG31)
inactive: [1] 0.009 | [2] 0.003 | [3] -0.004 | [4] -0.03 | [5] -0.001

LIMK1 (UniProt P53667)
Chain of UniProt P53667 (P53667 whole entry, looked up): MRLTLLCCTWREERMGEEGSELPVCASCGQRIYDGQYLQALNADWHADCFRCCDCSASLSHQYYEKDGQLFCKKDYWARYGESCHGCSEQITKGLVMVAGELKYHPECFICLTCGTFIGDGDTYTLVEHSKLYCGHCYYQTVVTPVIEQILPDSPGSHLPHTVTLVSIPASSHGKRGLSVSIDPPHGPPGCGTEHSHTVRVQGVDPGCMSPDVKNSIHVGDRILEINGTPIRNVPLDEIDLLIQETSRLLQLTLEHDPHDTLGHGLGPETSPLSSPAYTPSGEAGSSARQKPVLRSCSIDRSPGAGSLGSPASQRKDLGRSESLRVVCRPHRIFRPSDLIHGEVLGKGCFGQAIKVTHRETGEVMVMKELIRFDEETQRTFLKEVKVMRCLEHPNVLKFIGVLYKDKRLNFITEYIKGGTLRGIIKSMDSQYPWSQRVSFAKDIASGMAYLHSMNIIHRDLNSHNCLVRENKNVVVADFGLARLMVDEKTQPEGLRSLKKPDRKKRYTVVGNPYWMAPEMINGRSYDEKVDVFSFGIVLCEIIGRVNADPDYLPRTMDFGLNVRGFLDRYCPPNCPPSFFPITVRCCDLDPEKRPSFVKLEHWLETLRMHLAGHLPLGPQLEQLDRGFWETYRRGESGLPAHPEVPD
inactive: [1] 0.007 | [2] -0.015 | [3] -0.07 | [4] -0.024 | [5] 0.007

LRPPRC (UniProt P42704)
inactive: [1] -0.067 | [2] 0.043 | [3] 0.049 | [4] 0.039 | [5] 0.122

LAGE3 (UniProt Q14657)
Chain of UniProt Q14657 (Q14657 whole entry, looked up): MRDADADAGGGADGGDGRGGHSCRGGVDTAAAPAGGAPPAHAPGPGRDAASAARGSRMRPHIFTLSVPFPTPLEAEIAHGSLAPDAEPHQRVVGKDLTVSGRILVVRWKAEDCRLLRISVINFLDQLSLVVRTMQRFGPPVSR
inactive: [1] 0.067 | [2] -0.058 | [3] -0.087 | [4] -0.044 | [5] 0.018

MICU2 (UniProt Q8IYU8)
Chain of UniProt Q8IYU8 (Q8IYU8 whole entry, looked up): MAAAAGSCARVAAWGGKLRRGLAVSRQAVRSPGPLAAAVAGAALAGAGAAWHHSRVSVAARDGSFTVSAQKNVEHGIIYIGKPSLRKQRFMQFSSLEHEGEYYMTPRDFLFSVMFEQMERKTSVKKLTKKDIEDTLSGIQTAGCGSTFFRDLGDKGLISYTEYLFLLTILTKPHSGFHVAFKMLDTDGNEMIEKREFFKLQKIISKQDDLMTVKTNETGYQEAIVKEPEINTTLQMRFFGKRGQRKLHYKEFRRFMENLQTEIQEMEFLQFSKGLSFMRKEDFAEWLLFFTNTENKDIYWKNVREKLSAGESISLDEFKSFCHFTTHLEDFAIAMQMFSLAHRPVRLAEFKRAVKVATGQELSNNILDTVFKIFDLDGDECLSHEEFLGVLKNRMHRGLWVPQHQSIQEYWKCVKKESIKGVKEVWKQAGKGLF
inactive: [1] -0.132 | [2] -0.069 | [3] 0.049 | [4] -0.072 | [5] -0.002

MPI (UniProt P34949)
Chain of UniProt P34949 (P34949 whole entry, looked up): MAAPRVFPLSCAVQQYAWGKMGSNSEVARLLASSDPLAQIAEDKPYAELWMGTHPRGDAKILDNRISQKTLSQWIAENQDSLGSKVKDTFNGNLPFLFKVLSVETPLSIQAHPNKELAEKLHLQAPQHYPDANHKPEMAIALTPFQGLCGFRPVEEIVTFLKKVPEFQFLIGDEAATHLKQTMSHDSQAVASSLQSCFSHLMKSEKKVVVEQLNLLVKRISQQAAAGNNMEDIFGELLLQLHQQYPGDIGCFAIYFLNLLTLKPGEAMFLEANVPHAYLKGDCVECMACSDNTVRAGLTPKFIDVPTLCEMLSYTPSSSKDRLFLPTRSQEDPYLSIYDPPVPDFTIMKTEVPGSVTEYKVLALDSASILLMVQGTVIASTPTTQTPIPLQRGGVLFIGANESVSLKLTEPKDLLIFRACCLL
inactive: [1] 0.023 | [2] -0.014 | [3] 0.033 | [4] -0.023 | [5] 0.083
